The whole screen tested about 69,000 compounds, of which about 8,600 (12%) showed an effect of 50% or more. What follows is part of a selection rich in strong results, with near analogues and random picks from the rest.

Data on 65 molecules can be found in ChEMBL document CHEMBL4513216, “Probing the Open Global Health Chemical Diversity Library for Multistage-Active Starting Points for Next-Generation Antimalarials” (ACS Infect Dis, 2020).

The test system of this assay is Plasmodium berghei. The experiment in a line: Screen against P. berghei liver stage (PbLuc), transformed with Luciferase, at 10uM. Format: functional, HepG2. The settings on record: tested at 10 uM.
As for `CCOCC1CN(Cc2ccc(OC)cc2)Cc2nn(C)cc21` (stereo not given), the INHIBITION is reported as 30.7%. For the molecule `CN1CCN(C(=O)c2cc(C#N)cs2)c2ccccc2C1`, the INHIBITION was -91.4%. With `Cc1cn2c(=O)c(-c3ccnc(N(C)C4CCCCC4)n3)cnc2s1`, the INHIBITION came to 90.1%. The same measure for `CC(O)CN1CCN(C(=O)c2cccc3[nH]ncc23)CC1` (stereo not given): -31.8%; for `CCc1nc(C)c(C(=O)NCCNc2ncnc3sccc23)s1`: 93.3%; for `CC(C)N1CCC2(CCCN(c3nccc(C(F)(F)F)n3)C2)CC1`: -12.2%. The value for `Cc1noc(C)c1CNC(=O)N(C)C1CCN(c2ccccc2)C1=O` (stereo not given) was 31.2%; that for `Cc1cc(O)cc(=O)n1CCCC(=O)Nc1n[nH]c2cc(Br)ccc12` was 3.93%; that for `COc1nn(C)c2c1CCCN(C(=O)c1ccccc1F)C2` was 3.25%. The value for `NC(=O)Nc1cccc(C(=O)N(Cc2ccc(F)cc2)C2CC2)c1` was 13.5%.

With `CCCn1nc2c(cc1=O)CN(CCS(C)(=O)=O)CC2`, the INHIBITION was 70.1%. The same measure for `Cc1noc(C)c1C(=O)NCc1ccc(N2CCOCC2)nc1`: 5.03%. The value for `Cc1nc(CCNC(=O)C(N)c2c(C)n[nH]c2C)sc1C` (stereo not given) was 56%; that for `CC(C)(C)OC(=O)N[C@@H]1C[C@@H](O)CN(C(=O)c2ccc(F)cc2)C[C@H]1O` was 6.26%.

As to `Cc1cc(NCc2cc3n(n2)CCCN(C(=O)C2CCC2)C3)ncn1`, the INHIBITION came to -2.46%. In the case of `CC(C)c1nc(C2CCCN(C(=O)c3ccc4[nH]nnc4c3)C2)no1` (stereo not given), the INHIBITION was -6.14%. For the molecule `Cn1cnnc1C1CCCN1C(=O)Nc1cccc(OC(F)F)c1` (stereo not given), the INHIBITION was found to be 30.7%. The value for `Cc1cc(C(=O)N[C@H]2Cc3ccccc3[C@@H]2N)c(=O)[nH]c1C` was 21.5%. Turning to `COCc1cn(CC2CCN(Cc3nc(C)c[nH]3)CC2)nn1`, the INHIBITION is -7.85%. The same measure for `CN1C(=O)C2(CCN(S(=O)(=O)C3CC3)CC2)c2ccccc21`: -3.51%; for `COCC(=O)N1CCCN(Cc2c(C)nc3ccc(Cl)cn23)CC1`: 73.6%; for `C=C(C)CN1CCN(Cc2cnc(OC)nc2)CC1`: 25.6%.

Turning to `O=C(NC1CC1)c1ccccc1NCc1cn2cccnc2n1`, the INHIBITION was determined as -17%. Consider `Cc1ccc2c(n1)N(CCn1cccn1)CCN(C(=O)NC1CC1)C2`, for which the INHIBITION worked out at 37.8%. The value for `COCCNC(=O)c1sccc1N(C)S(=O)(=O)c1ccc(Cl)cc1` was 51.6%; that for `Cc1csc(CNC(=O)NCC2(c3ccc4c(c3)OCO4)CC2)n1` was 2.29%. The same measure for `Cc1ccc(C(=O)N2C[C@@H](OCC3CCOCC3)[C@H]3OCCC[C@H]32)o1`: 41.5%; for `O=C(CCc1ccncc1)N1CCCC(n2cccn2)C1` (stereo not given): 24.39%; for `CCOCC1CN(C(=O)c2cnccn2)Cc2cnn(CC3CC3)c21` (stereo not given): 6.6%. Take `CSc1cccc(CNC(=O)[C@H]2CNC[C@H](C(=O)N3CCOCC3)C2)c1`: the INHIBITION is 35.8%.

On to `O=C(CN1CCC[C@@H]1C(=O)O)NCCOc1cccc(C(F)(F)F)c1`, for which the INHIBITION was -0.18%.

In the case of `O=C(c1ccsc1)N1CCc2ncc(Cn3cncn3)n2CC1`, the INHIBITION is reported as 62.5%.

Take `CC(C)N1CCO[C@H]2CN(C(=O)Cc3ccsc3)C[C@H]21`: the INHIBITION amounted to 7.24%. The value for `COc1cc(N2CC[C@@H](O)[C@@H]2Cc2ccncc2)ncn1` was 43.9%; that for `CCn1cc(-c2cc(-c3ccn(C)c3)nc(N)c2C#N)cc1C#N` was 81.1%; that for `CC(c1ccccc1)N(C)C(=O)CN1CCN(c2cnccn2)CC1` (stereo not given) was 47.2%. The value for `CNc1nc(C(=O)NCC2CCOc3ccccc3C2)cs1` (stereo not given) was 53.3%.

For the molecule `Cc1cccc2[nH]c(COCC(=O)N3CCCn4cncc4C3)nc12`, the INHIBITION is on record as 22.7%. For the molecule `NS(=O)(=O)CCN1CCN(c2cc(F)ccc2F)CC1`, the INHIBITION is -6.51%. On to `CNC(=O)COC1COC2(CCN(c3ncccn3)CC2)C1` (stereo not given), for which the INHIBITION is 27.5%.

Regarding `COc1ncc(C2(O)CCN(Cc3cccs3)CC2)c(OC)n1`, the INHIBITION was 8.48%. Take `COc1ccc(-c2cc[nH]n2)cc1CNC1CCCC1`: the INHIBITION turned out to be 72.1%. For the molecule `Cc1cc(C)c(CNC(=O)N2CCN(c3ccccn3)CC2)c(=O)[nH]1`, the INHIBITION is listed as 9.4%. The value for `NC(=O)C(NC1CCN(CC2CCCCC2)CC1)c1ccccc1` (stereo not given) was -139%. Regarding `CC(C)=CCN1CCN(C(=O)c2cc(C(C)C)on2)[C@H]2CS(=O)(=O)C[C@H]21`, the INHIBITION is on record as 17.7%. Turning to `CN1CC(=O)N(c2cccc(F)c2)CC12CCN(Cc1ccncc1)C2` (stereo not given), the INHIBITION turned out to be -17.1%. Take `CC(CNC(=O)c1cnc[nH]1)Oc1ccccc1Br` (stereo not given): the INHIBITION is on record as 57.2%. As to `CC(C)NC1CCCc2nc(-c3ccccc3)ncc21` (stereo not given), the INHIBITION was -36.3%. For `CC1(C)CNC(=O)c2nc(CCN3CCCCC3CO)[nH]c2C1` (stereo not given), the INHIBITION amounted to 24.4%. In the case of `Cn1ccnc1CN1CCCC2(CCN(CC3CCCO3)CC2)C1` (stereo not given), the INHIBITION amounted to 38.1%. Turning to `COc1ccc(-c2noc(CN3CCc4cncnc4C3)n2)cc1`, the INHIBITION is 40.3%. Regarding `CCS(=O)(=O)CCNC(=O)[C@@]12CNC[C@@H]1CN(C1CCCC1)C2`, the INHIBITION was determined as 30.8%.

With `CC(CNC(=O)N1CCNC(=O)CC1)Cc1cccs1` (stereo not given), the INHIBITION is 51.1%.

Regarding `Cc1noc(C)c1CN1CCCC1c1nnc2ccccn12` (stereo not given), the INHIBITION is reported as 17.5%. As to `CC(C)N(C)Cc1noc2c1CN(C(=O)c1ccsc1)CC2`, the INHIBITION is reported as -18.5%. For the molecule `Cc1cc(=O)[nH]c(SCC(=O)N(C)CC2Cc3ccccc3CN2C)n1` (stereo not given), the INHIBITION was 50.2%. The value for `Cc1nn(CCc2nnc(NCC(C)C)s2)c(C)c1Br` was 7.38%; that for `CCNC(=O)[C@@H]1C[C@@H](N)CN1C(=O)CCc1ccc(C)c(C)c1` was 15.3%; that for `Nc1cnc(-c2cccc3c2CCNC3)cn1` was -0.178%. The same measure for `Cc1cc(F)ccc1C(=O)N1CCN(C)C2(CCC(=O)N(C)CC2)C1` (stereo not given): 25.8%; for `CS(=O)(=O)N1CC(c2n[nH]c3ncccc23)C1`: 70.1%; for `COCCc1noc(CN2CCOC(Cn3nc(C)cc3C)C2)n1` (stereo not given): 14.4%. The same measure for `CC(OCC1CC1)C(=O)N1CCCN(Cc2cscn2)CC1` (stereo not given): 11.67%; for `Cc1nc(NCc2scnc2-c2ccccc2)cc(C2CCNCC2)n1`: 24.3%; for `CC(=O)N1CC[C@@H]2CN(C(=O)c3ccco3)CCO[C@@H]2C1`: 48.3%.
